From PubChem
MEKK2wt PB1 HTS = modulators of MEK5 binding to wildtype MEKK2, primary screen, biochemical, multiplex bead flow cytometry, Alexa488-MEK5; Mitogen-activated protein kinase kinase kinase 2 (Homo sapiens), Q9Y2U5; Alexa488-MEK5 binding to MEKK2 WT; actives lie on both sides; binding response (% of control), % at 10 µM; hit rate 1.1% among 290,000; AID 1531, 2009; in the data active means binding response below about 67% or above about 130%
MEKK2mut PB1 HTS = MEK5 binding signal on mutant MEKK2 PB1, primary screen, biochemical, multiplex bead flow cytometry, Alexa488-MEK5. Alexa488-MEK5 binding to MEKK2 mutant. percent response, % at 10 µM. hit rate 0.35% among 290,000. AID 1530, 2009; in the data active means percent response above about 24%, passing the limit was not always enough
MEKK3 PB1 HTS = modulators of MEKK3-MEK5 PB1 binding, primary screen, biochemical, wildtype MEKK3, multiplex bead flow cytometry, Alexa488-MEK5. Mitogen-activated protein kinase kinase kinase 3 (Homo sapiens), Q99759. bead-based flow cytometry, Alexa488-MEK5 binding to MEKK3; actives lie on both sides; 0 = blocked by unlabeled MEK5, 100 = vehicle. binding response (% of control), % at 10 µM. hit rate 1.4% among 290,000. AID 1529, 2009;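 active means binding response more than 3 SD above or below the average of its plate-row segment, actives on both sides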;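 further: Alexa488 bead fluorescence after subtracting the streptavidin-only scavenger bead signal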
Target sequence (Q99759 whole entry, looked up): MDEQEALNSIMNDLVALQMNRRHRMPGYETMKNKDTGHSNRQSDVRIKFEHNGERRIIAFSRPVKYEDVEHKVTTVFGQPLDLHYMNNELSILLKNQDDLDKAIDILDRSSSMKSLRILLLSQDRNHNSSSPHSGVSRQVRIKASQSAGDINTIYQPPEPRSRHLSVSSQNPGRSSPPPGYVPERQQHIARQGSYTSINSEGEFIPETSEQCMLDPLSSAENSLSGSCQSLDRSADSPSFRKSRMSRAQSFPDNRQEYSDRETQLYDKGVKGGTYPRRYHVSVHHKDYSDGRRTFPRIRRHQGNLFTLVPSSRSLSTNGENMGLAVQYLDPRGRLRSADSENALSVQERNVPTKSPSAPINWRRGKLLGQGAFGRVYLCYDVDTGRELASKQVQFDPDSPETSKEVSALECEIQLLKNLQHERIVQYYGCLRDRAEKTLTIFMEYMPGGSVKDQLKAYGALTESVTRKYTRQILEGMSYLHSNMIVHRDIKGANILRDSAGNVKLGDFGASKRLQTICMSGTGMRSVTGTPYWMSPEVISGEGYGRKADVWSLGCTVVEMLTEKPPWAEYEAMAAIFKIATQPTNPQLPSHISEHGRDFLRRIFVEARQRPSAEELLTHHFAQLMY
Beta2AR agonist = beta2AR agonists driving receptor internalization, primary screen, cell-based, FAP fluorogen, flow cytometry. Am2.2-beta2AR cells. hit rate 0.43% among 340,000. Beta-2 adrenergic receptor (Homo sapiens), P07550. response, % (test concentration not listed);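 active means response above a set limit, near 3 SD of response in nonfluorescent compounds, cut at about 42% in these data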
GRK2 aptamer HTS = compounds blocking aptamer binding on GRK2 – biochemical, human GRK2, bead flow cytometry, HTS, primary screen; FAM-aptamer displacement from GRK2; inhibition of aptamer binding, % at 10 µM; hit rate 0.59% among 330,000;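 active means inhibition of aptamer binding above 40%, roughly 3 SD of noise, on plates passing a quality check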;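 further: median bead fluorescence of bound FAM aptamer so fluorescent compounds give negative values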
MEKK2wt confirm = modulators of MEK5 binding to wildtype MEKK2, confirmation, biochemical, single concentration, multiplex bead flow cytometry. shares compounds with MEKK3 PB1 HTS. Alexa488-MEK5 binding to MEKK2 WT; actives lie on both sides. binding response (% of control), % at 10 µM. hit rate 2.4% among 5,900; in the data active means binding response below about 16% or above about 210%; inactive means in between
MEKK2mut confirm = mutant MEKK2 PB1-MEK5 binding signal retest – biochemical, single concentration, multiplex bead flow cytometry, confirmation. shares compounds with MEKK3 PB1 HTS. Alexa488-MEK5 binding to MEKK2 mutant. percent response, % at 10 µM. hit rate 2% among 5,900. AID 1893, 2009; in the data active means percent response mostly above about 71%, no sharp cut-off; inactive means mostly below about 38%;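 further: higher means compound restores mutant binding toward wildtype level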
MEKK3-MEK5 inh = MEKK3 wild-type PB1 binding to MEK5, inhibitors, confirmation, biochemical, bead multiplex flow cytometry, single concentration, wildtype. shares compounds with MEKK3 PB1 HTS. Alexa488-MEK5 binding to MEKK3; stronger effect = lower value. binding response (% of control), % at 10 µM. hit rate 1.8% among 5,900;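 active means binding response below 72% of control, or above a set upper limit, though filed actives all read lower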;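 further: 100% = DMSO only wells and 0% = binding blocked by excess unlabeled MEK5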
Active calls of the source: *; nt = no result given; [ ] = another dose, or the depositor's remark. The list is not random: actives were taken first. Their share in the collection is about 2.9%.

SMILES | MEKK2wt PB1 HTS | MEKK2mut PB1 HTS | MEKK3 PB1 HTS | Beta2AR agonist | GRK2 aptamer HTS | MEKK2wt confirm | MEKK2mut confirm | MEKK3-MEK5 inh
CN1CCN(/N=C/c2ccc(N(c3ccccc3)c3ccccc3)cc2)CC1 | 153.0* | 16.0 | 106.0 | 15.9 | 0.0 | 151.0 | 34.0 | 98.0
CC(=O)Nc1ccc(S(=O)(=O)N2CCC(c3nnc(-c4ccc(C)cc4)o3)CC2)cc1 | 94.0 | 2.0 | 101.0 | -2.0 | 0.0 | nt | nt | nt
COc1ccc2nc(C)cc(N/N=C/c3cccc(OC)c3O)c2c1 | 260.0* | 72.0* | 116.0 | 21.2 | 0.0 | 236.0* | 79.0* | 106.0
COc1ccc(CNC(=O)[C@H](C)NC(=O)C2CCN(S(=O)(=O)c3ccccc3)CC2)cc1 | 102.0 | 2.0 | 99.0 | -9.4 | 2.0 | nt | nt | nt
COc1cc(C(CC(=O)N2CCCC2)c2c(OC)cc(OC)c3ccc(=O)oc23)cc(OC)c1OC (configuration not stated) | 96.0 | 5.0 | 99.0 | -2.0 | 7.0 | nt | nt | nt
CCC1CCc2sc(C(=O)OCC(=O)N(CCOC)c3c(N)n(Cc4ccccc4)c(=O)[nH]c3=O)cc2C1 (configuration not stated) | nt | nt | nt | 1.5 | 5.0 | nt | nt | nt
CCOc1cc(N2CCOCC2)c(OCC)cc1NC(=O)C1CCCC1 | 98.0 | 0.0 | 102.0 | 5.5 | 2.0 | nt | nt | nt
CCOc1ccc(CCNC(=O)COC(=O)c2cc(OC)c(OC)c(OC)c2)cc1OCC | 99.0 | 1.0 | 105.0 | nt | 0.0 | nt | nt | nt
CCOC(=O)CNC(=O)Nc1nnc(-c2ccc(OCC)cc2)o1 | 56.0 | -11.0 | 48.0*[inhibitor] | -1.4 | 0.0 | 97.0 | -1.0 | 100.0
CCCC(C)NC(=O)COc1ccc(Sc2ccc(OCC(=O)NC(C)CCC)cc2)cc1 (configuration not stated) | 104.0 | 0.0 | 137.0* | 6.0 | 0.0 | 100.0 | -3.0 | 96.0
COC(=O)/C(N=Nc1c(C)n(C)n(-c2ccccc2)c1=O)=C(\C)O | 108.0 | 0.0 | 142.0* | 3.8 | 1.0 | 98.0 | -2.0 | 106.0
CC(NC(=O)Nc1ccc(Cl)c(Cl)c1)C(c1ccccc1)N1CCOCC1 (configuration not stated) | 110.0 | 0.0 | 139.0* | 14.1 | 3.0 | 110.0 | 0.0 | 104.0
CCC1Oc2ccccc2N(CC(=O)NCc2cccs2)C1=O (configuration not stated) | 110.0 | 6.0 | 104.0 | 9.4 | 0.0 | nt | nt | nt
O=S(=O)(NC1CCCCC1Nc1ccccc1)c1ccccc1 (configuration not stated) | 104.0 | 0.0 | 128.0* | 10.1 | 2.0 | 80.0 | -18.0 | 71.0*
COc1ccc(S(=O)(=O)N2CCN(c3nn(C)c(=O)n(C)c3=O)CC2)cc1 | nt | nt | nt | 8.4 | 4.0 | nt | nt | nt
COc1cc(C)ccc1OCCCOc1c(Cl)cccc1Cl | 106.0 | 0.0 | 133.0* | 1.7 | 0.0 | 102.0 | -2.0 | 102.0
CCn1c(SCc2ccccc2)nc2cc(S(N)(=O)=O)ccc21 | 98.0 | -4.0 | 99.0 | -0.1 | 0.0 | nt | nt | nt
COCCn1c(SCC(=O)Nc2ccccc2F)nnc1-c1ccoc1C | 101.0 | -4.0 | 100.0 | 5.5 | 1.0 | nt | nt | nt
CCc1ccc(C2=NN(S(C)(=O)=O)C(c3cccs3)C2)cc1 (configuration not stated) | nt | nt | 12.0*[inhibitor] | -473.8 | 0.0 | 93.0 | 3.0 | 93.0
CC(C)(CNCc1ccccc1)NS(=O)(=O)c1ccccc1 | nt | nt | nt | -3.8 | 0.0 | nt | nt | nt
Cc1cccnc1NC(=O)c1ccc(C(=O)c2ccccc2)cc1 | nt | nt | nt | -8.2 | 0.0 | nt | nt | nt
COc1ccccc1C(=O)NC(=O)COC(=O)Cn1[nH]c(=O)c2ccccc2c1=O | nt | nt | nt | 4.8 | 3.0 | nt | nt | nt
CCC(C)(C)NC(=O)CN(C(=O)CCC(=O)Nc1nccs1)c1cccc(C)c1 | 109.0 | 26.0* | 105.0 | -3.9 | 1.0 | 104.0 | 0.0 | 102.0
CC(=O)c1c(C)[nH]c(C(=O)COC(=O)CCSc2ccccc2)c1C | 113.0 | 1.0 | 155.0* | 7.7 | 7.0 | 94.0 | -6.0 | 102.0
Cc1ccc(-c2nc(CS(=O)(=O)CC(=O)N3CCc4ccccc4C3)c(C)o2)cc1 | 97.0 | 2.0 | 99.0 | -1.3 | 0.0 | nt | nt | nt
SMILES | MEKK2wt PB1 HTS | MEKK2mut PB1 HTS | MEKK3 PB1 HTS | Beta2AR agonist | GRK2 aptamer HTS | MEKK2wt confirm | MEKK2mut confirm | MEKK3-MEK5 inh
CC(C)N(C(=O)CN1CCN(C(=O)C2COc3ccccc3O2)CC1)C(C)C (configuration not stated) | nt | nt | nt | 5.5 | 2.0 | nt | nt | nt
O=C(COc1ccc2ccc(=O)oc2c1)N1CC[C@@]2(O)CCCC[C@H]2C1 | 1.0*[inhibitor] | -24.0 | 2.0*[inhibitor] | -4.5 | 0.0 | 107.0 | 5.0 | 113.0
CCN(c1ccccc1)S(=O)(=O)c1ccc(Cl)c(NC(=O)Nc2ccc(Cl)cc2C#N)c1 | 99.0 | 1.0 | 101.0 | -1.6 | 1.0 | nt | nt | nt
NC1=NC[C@H](Cc2ccccc2)N1CCCCC1CCCCC1 | 151.0* | 13.0 | 111.0 | -10.9 | 0.0 | 132.0 | 13.0 | 106.0
Cc1ccc(S(=O)(=O)Oc2cccc(/C=N/Nc3ccc(C(=O)O)cc3)c2)cc1 | 128.0 | 28.0 | 132.0* | 8.8 | 2.0 | 105.0 | 7.0 | 104.0
Cc1ccc(OCCC(=O)Nc2ccc(F)c(Cl)c2)cc1 | 223.0* | 31.0 | 117.0 | -9.9 | 1.0 | 103.0 | 14.0 | 102.0
O=[N+]([O-])c1ccc(CN2CCN(c3ccccc3)CC2)o1 | 128.0 | 16.0 | 122.0* | -1.9 | 0.0 | 103.0 | 4.0 | 104.0
CN(CC1CCOCC1)C(=O)CC1C(=O)NCCN1Cc1cccc(F)c1 (configuration not stated) | 101.0 | -1.0 | 99.0 | 2.7 | 0.0 | nt | nt | nt
COc1ccc(C2=NN(C(=O)CSc3nc4ccccc4s3)C(c3ccc(F)cc3)C2)cc1 (configuration not stated) | 83.0 | -2.0 | 86.0 | -0.8 | 0.0 | nt | nt | nt
CN(C)CCc1cc2c(c3c1ccc1ccccc13)OCO2 | 174.0* | 19.0 | 110.0 | 37.5 | 0.0 | 141.0 | 25.0 | 105.0
O=C(C[n+]1ccccc1)N/N=C/c1cccc(Cl)c1Cl | 66.0*[inhibitor] | -2.0 | 88.0 | 10.5 | 8.0 | 109.0 | 4.0 | 104.0
NC(=O)Nc1ccc(C(=O)OCC(=O)Nc2cccc(S(=O)(=O)NC3=NCCC3)c2)cc1 | nt | nt | nt | -3.8 | 0.0 | nt | nt | nt
CS(=O)(=O)c1ccc(N2CCN(c3ccccn3)CC2)c([N+](=O)[O-])c1 | 108.0 | 15.0 | 104.0 | -8.7 | 0.0 | nt | nt | nt
